Source: PubChem BioAssay (Tox21)
Results filed as inconclusive are left out. Active and inactive are the calls of the source. Unless noted, calls follow the shape of the dose curve; as a rule, active = well fitted curve in the direction sought with a large enough effect in the repeat runs; inconclusive = weak or mixed curves; inactive = no such curve, though single readings can be large; an effect the other way counts as inactive or inconclusive.

What was measured:
[1] = qHTS assay for small molecule agonists of the p53 signaling pathway (AID 651631; calls by dose curve; also: nearly all actives have a fitted effect of over 15% in size)
Procedure, shortened: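 Fluorescence intensity from cleaved LiveBLAzer B/G substrate (2 h, room temperature) served as the signal. Beforehand, HCT-116 reporter cells bearing p53 response elements were treated 16 h at 37 °C with DMSO-dissolved compounds.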

[2] = qHTS assay for small molecules that induce genotoxicity in human embryonic kidney cells expressing luciferase-tagged ATAD5 (AID 651632); also: nearly all actives have a fitted effect of over 15% in size
Procedure, shortened: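 DMSO vehicle served as the control. HEK293T reporter cells, 16 hr at 37C, then 30 min Amplite at room temperature; ATAD5 induction is measured as luciferase activity.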

[3] = qHTS assay for small molecule agonists of the p53 signaling pathway - cell viability (AID 651633; calls by dose curve;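 also: p53RE-bla HCT reporter cells with a stable beta-lactamase p53 reporter; series mostly up to about 83 µM; nearly all actives have a fitted effect of over 30% in size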)
Procedure, shortened: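 Viability counter-read: CellTiter-Glo luminescence (30 min, room temperature) in the same p53RE-bla plates. These plates had been exposed to compounds for 16 h at 37 C.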

[4] = qHTS assay for small molecules that induce genotoxicity in human embryonic kidney cells expressing luciferase-tagged ATAD5 - cell viability (AID 651634; calls by dose curve; also: nearly all actives have a fitted effect of over 25% in size)
Procedure, shortened: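 Here HEK293T cells with the ATAD5 luciferase reporter are incubated with test compounds for 15.5 hr, and cytotoxicity is then gauged by measuring protease activity in live cells using fluorescence.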

[5] = qHTS assay for small molecule disruptors of the mitochondrial membrane potential - cell viability (AID 720634; calls by dose curve;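 also: human HepG2 liver cancer cells; series mostly up to about 83 µM; nearly all actives have a fitted effect of over 20% in size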)
Procedure, shortened: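 Viability of HepG2 cells is scored from ATP content by luminescence; cells are exposed to compound for 1 hr at 37 C and 5% CO2, then dosed with m-MPI dye before the CellTiter-Glo reagent.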

[6] = qHTS assay for small molecule disruptors of the mitochondrial membrane potential (AID 720635)
Procedure, shortened: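 Mitochondrial membrane potential tracked with Mito-MPS dye, red aggregates (ex 540/em 590 nm) against green monomers (ex 490/em 535 nm). Compound treatment 1 hr at 37C, dye 30 min in HepG2.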

[7] = qHTS assay to test for compound auto fluorescence at 590 nm (red) in HepG2 cells (AID 720674)
Procedure, shortened: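 We screened compounds on adherent HepG2 cells, incubating them for an hour at 37 C in 5% CO2 before reading emission at 590 nm under 540 nm excitation; values reflect equivalence to Rose Bengal sodium fluorescence.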

[8] = qHTS assay to test for compound auto fluorescence at 535 nm (green) in HepG2 cells (AID 720675)
[9] = qHTS assay to test for compound auto fluorescence at 460 nm (blue) in HEK293 cells (AID 720678)
Procedure, shortened: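 HEK293 cells (2,000/well, medium with 10% dialyzed FBS) attached 4-5 hr, then exposed to compound overnight at 37C, 5% CO2. Blue fluorescence read at 405/460 nm, with triamterene as reference fluorophore.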

[10] = qHTS assay to test for compound auto fluorescence at 590 nm (red) in HEK293 cells (AID 720679)
Procedure, shortened: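 HEK293 cells (2,000/well, 10% dialyzed FBS) attached 4-5 hr, then dosed with compound or DMSO and incubated overnight at 37C, 5% CO2. Red fluorescence read at 540/590 nm, Rose Bengal sodium as reference fluorophore.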

[11] = qHTS assay to test for compound auto fluorescence at 535 nm (green) in HEK293 cells (AID 720680)
[12] = qHTS assay to test for compound auto fluorescence at 460 nm (blue) in HEK293 cell free culture (AID 720681)
Procedure, shortened: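 Blue fluorescence (Ex 405/Em 460 nm, triamterene-equivalent) was read immediately after pin transfer of compound or DMSO into medium (DMEM, 10% FBS) without cells.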

[13] = qHTS assay to test for compound auto fluorescence at 535 nm (green) in HEK293 cell free culture (AID 720682)
Procedure, shortened: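 Intrinsic compound fluorescence is measured in culture medium containing 10% FBS, with excitation at 485 nm and detection at 535 nm, referenced to fluorescein.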

[14] = qHTS assay to test for compound auto fluorescence at 590 nm (red) in HepG2 cell free culture (AID 720684)
Procedure, shortened: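 No cells present: MEM + 10% FBS only. Compound pinned in, red label read (540/590 nm). Activity = fluorescence equivalent to Rose Bengal sodium.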

[15] = qHTS assay to test for compound auto fluorescence at 460 nm (blue) in HepG2 cell free culture (AID 720685)
Procedure, shortened: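 Cell-free plates of MEM plus 10% FBS received 23 nL compound or DMSO vehicle; blue-channel (405/460 nm) intensity scored against triamterene as reference fluorophore.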

[16] = qHTS assay to test for compound auto fluorescence at 535 nm (green) in HepG2 cell free culture (AID 720686)
[17] = qHTS assay to test for compound auto fluorescence at 460 nm (blue) in HepG2 cells (AID 720687)
Procedure, shortened: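 Blue-channel autofluorescence (Ex/Em 405/460 nm, triamterene-equivalent) was measured after 1 hr compound exposure at 37 C, 5% CO2. Cells were HepG2, plated overnight at 37 C in MEM plus 10% FBS.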

[18] = target: Glucocorticoid receptor (Homo sapiens) (UniProt P04150); assay: qHTS assay to identify small molecule agonists of the glucocorticoid receptor (GR) signaling pathway (AID 720691; active = well fitted activation curve with a large enough effect in the signal ratio in the repeat runs, not every such curve was filed as active; the % refers to the signal ratio)
Chain of Glucocorticoid receptor (Homo sapiens) (P04150 whole entry, looked up): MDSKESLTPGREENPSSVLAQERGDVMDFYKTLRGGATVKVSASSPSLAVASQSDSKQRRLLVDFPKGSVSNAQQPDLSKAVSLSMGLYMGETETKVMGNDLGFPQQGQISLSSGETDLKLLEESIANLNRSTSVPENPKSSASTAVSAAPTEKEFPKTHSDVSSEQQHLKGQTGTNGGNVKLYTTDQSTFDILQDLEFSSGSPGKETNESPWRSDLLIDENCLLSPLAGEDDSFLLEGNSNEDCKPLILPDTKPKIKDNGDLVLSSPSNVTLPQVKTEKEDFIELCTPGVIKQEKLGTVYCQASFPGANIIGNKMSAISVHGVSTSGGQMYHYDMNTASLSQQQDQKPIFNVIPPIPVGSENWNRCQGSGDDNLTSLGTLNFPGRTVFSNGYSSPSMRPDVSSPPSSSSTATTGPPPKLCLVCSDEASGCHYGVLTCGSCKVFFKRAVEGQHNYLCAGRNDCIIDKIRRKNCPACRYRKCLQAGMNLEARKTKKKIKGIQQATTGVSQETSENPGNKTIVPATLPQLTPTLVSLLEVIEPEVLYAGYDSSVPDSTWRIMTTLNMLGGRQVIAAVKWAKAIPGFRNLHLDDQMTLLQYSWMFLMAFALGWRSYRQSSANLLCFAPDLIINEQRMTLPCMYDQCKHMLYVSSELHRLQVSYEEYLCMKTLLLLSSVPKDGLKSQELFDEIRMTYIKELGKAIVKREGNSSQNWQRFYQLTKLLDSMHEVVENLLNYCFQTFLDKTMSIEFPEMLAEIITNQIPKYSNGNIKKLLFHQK
Procedure, shortened: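 Compounds in DMSO, alongside positive controls, were added to GR-bla HeLa reporter cells and incubated 18 h at 37 C; GRE-driven beta-lactamase was detected by fluorescence after 2 h with FRET substrate at room temperature.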

[19] = target: Glucocorticoid receptor (Homo sapiens) (UniProt P04150); assay: qHTS assay to identify small molecule antagonists of the glucocorticoid receptor (GR) signaling pathway (AID 720692; active = well fitted inhibition curve with a large enough effect in the signal ratio in the repeat runs, not every such curve was filed as active; the % refers to the signal ratio)
Procedure, shortened: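 In a 1536-well cell format, compounds were added 4 h after seeding GR-bla HeLa cells, together with dexamethasone at 5 nM final; reporter activity was measured by FRET-substrate fluorescence following 18 h at 37 C.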

[20] = qHTS assay to test for compound auto fluorescence at 590 nm (red) in HEK293 cell free culture (AID 720683)
Procedure, shortened: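 Red-channel autofluorescence of compounds in culture medium (DMEM, 10% FBS), no cells, measured at 540/590 nm. Rose Bengal sodium is the reference fluorophore for equivalence.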

Measured: Potency

CCCCC(CC)C(=O)Cl (stereo not given)
not listed: [20]
inactive: all other assays above

COc1nc(NC(C)C)nc(NC(C)C)n1
not listed: [20]
inactive: all other assays above

c1ccc2c(c1)CCCC2
not listed: [6]
inactive: all other assays above

OCC(O)CCl (stereo not given)
not listed: [20]
inactive: all other assays above

CCCOC(=O)c1ccccc1C(=O)OCCC
not listed: [6] | [18] | [19]
inactive: all other assays above

C=CCN=C=S
not listed: [18] | [19] | [20]
inactive: all other assays above

COS(=O)(=O)OC
inactive: all assays above

O=C(O)C1C(C(=O)O)C2(Cl)C(Cl)=C(Cl)C1(Cl)C2(Cl)Cl (stereo not given)
inactive: all assays above
